Sampled rows, rich in hits. Any-hit rate of the full collection: about 3.5%.
BoNT-A LC inh2 – BoNT A light chain protease inhibition; multiplex microsphere protease substrate cleavage, flow cytometry; inhibition, % at 10 µM; actives 0.17% (n = 360,000); further: plate controls were buffer without enzyme for full effect and enzyme alone for no effect
BoNT F protease – blocks Botulinum neurotoxin F light chain protease; AID 588497; actives 0.22% (n = 360,000); inhibition, % at 10 µM; Multiplex microsphere protease cleavage assay, flow cytometry; in the data active means inhibition above about 35%, passing the limit was not always enough; inconclusive means no clear call, values can overlap the other calls; further: plate controls were buffer without enzyme for full effect and enzyme alone for no effect
Bead autofluor – counter-screen for toxin protease inhibitors: compound fluorescence | compound autofluorescence counterscreen, microsphere flow cytometry; hits give high values | fluorescence intensity (no concentration beside the values) | actives 3.1% (n = 360,000) | AID 624483; in the data active means fluorescence intensity above about 16000; inconclusive means no clear call, values can overlap the other calls
Anthrax LF prot – inhibitors of Bacillus anthracis lethal factor protease. multiplex microsphere protease cleavage assay, LF. inhibition, % at 10 µM. actives 0.12% (n = 360,000); further: plate controls were buffer without enzyme for full effect and enzyme alone for no effect
BJeLR lethal – BJeLR cell viability loss | BJeLR (HRASV12) viability, CellTiter-Glo ATP luminescence, 48 h | inhibition, % (no concentration beside the values) | actives 0.17% (n = 300,000) | AID 1554; in the data active means inhibition above about 50%; inconclusive means no clear call, values can overlap the other calls
Numbers without * were called inactive; ? = inconclusive; · = not tested or not shown. Unless noted, no stated cut-off is given here; in the data, active means inhibition above about 30%; inconclusive means no clear call, values can overlap the other calls; inactive means below that.

SMILES | BoNT-A LC inh2 | BoNT F protease | Bead autofluor | Anthrax LF prot | BJeLR lethal
COc1cc(/C=N/NC(=O)c2ccc(C)nc2)cc([N+](=O)[O-])c1O | -0.7 | 6.2 | 4066 | -1.9 | 2.7
CC(C)c1[nH]nc2c1C(c1cccnc1)C(C#N)=C(N)O2 (stereo not drawn) | -1.3 | -0.7 | 19924* | -0.3 | -8.3
Nc1cc(N)nc(SCC(=O)N2CCCCC2)n1 | -0.9 | -3.4 | 6934 | 8.0 | -8.0
CN1CCN(CC#CCn2c3ccccc3c3ccccc32)CC1 | -0.9 | -11.0 | 11641 | -0.8 | 2.2
O=C1N[C@@H](Cc2cnc[nH]2)C(=O)N2CCC[C@@H]12 | -0.8 | -2.4 | 4660 | -16.9 | 14.0
CC(=O)Nc1cnn(Cc2ccc(Br)cc2)c1 | -2.9 | -3.3 | 24279* | -2.2 | 5.4
c1ccc(CNC2=NCCCC2)cc1 | -0.5 | -5.6 | 3801 | -1.9 | -7.2
CCOC(=O)CSc1nnc(CNC(=O)c2ccc(S(=O)(=O)N3CCCC3)cc2)n1C | 2.0 | 8.0 | 22679* | 1.3 | 2.6
CCc1ccccc1N(CC(=O)NCc1ccc(OC)cc1)C(=O)CCC(=O)Nc1ccccn1 | -2.1 | -3.0 | 5288 | 4.5 | 3.4
C=CCn1c(-c2cccc3ccccc23)n[nH]c1=S | -1.6 | -3.9 | 21011* | -3.2 | -12.8
CCc1cc(-c2n[nH]c(C)c2Oc2ccc(C(C)C)cc2)c(O)cc1O | ? | -16.7 | 22495* | -5.0 | -6.2
CSc1ccccc1NC(=O)Nc1ccccc1 | ? | -7.6 | 25193* | -1.9 | 10.5
Cc1nc(SCC(=O)NCCc2ccccc2)c2oc3ccccc3c2n1 | 0.7 | -1.7 | 16266* | 5.1 | -7.0
Cc1ccc(N=Cc2ccc(O)cc2O)cc1F | ? | 2.4 | 21566* | 0.8 | ·
c1ccc(Cc2nnc3sc(-c4ccccn4)nn23)cc1 | ? | 5.7 | 21625* | 0.2 | -9.9
O=C(c1cc(-c2cccs2)on1)N1CCCc2ccccc21 | -0.2 | 3.6 | 6112 | 9.3 | 5.7
Cn1c(NCCc2ccncc2)nc2cc(-c3ccsc3)sc2c1=O | -0.3 | -7.0 | 3892 | -4.5 | ·
CC(=O)NC12CC3CC(C)(C1)CC(NC(C)=O)(C3)C2 | ? | 4.3 | 23165* | -1.9 | -3.0
Cc1ccc(C)c(Cn2nnc3c(=O)[nH]c(C4CCN(C(=O)c5ccco5)CC4)nc32)c1 | 0.2 | -2.3 | 3710 | -14.0 | 5.7
Cc1noc(C)c1COc1ccc(C(=O)OCC(=O)Nc2c(C)n(C)n(-c3ccccc3)c2=O)cc1 | -0.6 | -1.0 | 2022 | 1.2 | -1.1
CCOC(=O)CC1C(=O)NCCN1S(=O)(=O)c1ccc(NC(C)=O)cc1 (stereo not drawn) | -2.2 | 5.4 | 4741 | -1.1 | -3.9
O=C(CSc1nnc(-c2ccc(O)cc2)o1)Nc1ccc2c(c1)OCCO2 | -0.2 | -1.3 | 3433 | -1.2 | -0.6
O=c1ncn(-c2ccccc2F)c2ncccc12 | 4.0 | 4.1 | 21215* | 1.2 | 2.3
Fc1cccc(C[n+]2csc3ccccc32)c1 | -2.6 | -8.6 | 17119* | -3.0 | 1.5
N/C(=N\OC(=O)C(c1ccccc1)c1ccccc1)c1cccnc1 | -0.5 | -14.9 | 11168 | -5.1 | -4.7
SMILES | BoNT-A LC inh2 | BoNT F protease | Bead autofluor | Anthrax LF prot | BJeLR lethal
Cc1nn2c(C)nc3sc4c(c3c2nc1=O)CC(C)(C)OC4 | -5.8 | -6.3 | 25222* | 0.8 | -4.8
CC(C)c1ccc(-c2noc(C3CCCN(C(=O)c4ccc(F)cc4F)C3)n2)cc1 (stereo not drawn) | -0.5 | -5.2 | 22538* | -9.4 | -4.7
CCOc1cc(/C=N\NC(=O)c2ccc(C)nc2)cc([N+](=O)[O-])c1O | -1.7 | -5.5 | 19947* | -0.7 | 1.4
Cc1ccc(Nc2nc(N)nc(CN3CCN(Cc4ccc5c(c4)OCO5)CC3)n2)cc1C | -0.6 | 1.9 | 5201 | -5.0 | 3.7
COc1ccccc1-c1cc(C(=O)NCc2ccccc2)no1 | -1.1 | -1.5 | 21016* | -2.4 | 9.7
Cc1ccc(Cn2c(SCC(=O)NCc3ccco3)nc3ccsc3c2=O)cc1 | -0.9 | 1.3 | 11634 | -6.0 | 4.5
CCN(CC)S(=O)(=O)c1ccc(C(=O)NCc2nnc(SCC(=O)OC)n2C)cc1 | 13.5 | 14.9 | 18096* | 0.8 | ·
CC(=O)c1ccc(NC(=O)CNc2cc(S(=O)(=O)N3CCOCC3)ccc2N2CCCC2)cc1 | -4.4 | -11.6 | 7562 | -4.5 | ·
O=C(Nc1ccccc1-c1nc2ccccc2s1)c1ccc(Br)o1 | -0.3 | -0.5 | 23088* | -3.3 | 10.4
O=C1CCN(Cl)C(=O)N1Cl | -0.7 | 3.0 | 6154 | 0.8 | ·
C[C@H](CO)N1C[C@H](C)[C@@H](CN(C)S(=O)(=O)c2ccc(Oc3ccccc3)nc2)OCc2cn(nn2)CCCC1=O | -0.3 | -11.5 | 2802 | 1.7 | ·
Cc1cc(C(=O)Nc2nccs2)c2cc(F)ccc2n1 | 0.8 | ? | 3076 | -1.0 | 3.7
CSc1ccccc1C(=O)NC1CCCCC1 | 2.2 | 0.8 | 22309* | -5.4 | -12.1
CCOc1ccccc1N1CCN(Cc2cccc(OC)c2O)CC1 | ? | -11.1 | 17870* | -2.8 | 2.2
COCCCNC(=O)c1cc(C)nc2ccc(F)cc12 | 0.6 | 2.5 | 21925* | -4.7 | -0.7
Cc1nn(Cc2c(F)c(F)c(F)c(F)c2F)c(C)c1NC(=O)c1c([N+](=O)[O-])c(C)nn1C | -1.2 | -13.1 | 8510 | -3.4 | 11.5
Cc1ccc(SCCC(=O)N/N=C/c2cccnc2)cc1 | 0.2 | -2.0 | 4221 | -3.6 | ·
Cc1ccccc1NC(=O)N1CCCC(c2nc(-c3ccc(C(C)C)cc3)no2)C1 (stereo not drawn) | 0.0 | -3.2 | 23120* | -3.0 | 10.1
CCOC(=O)N1CCC(NC(=O)c2oc3c(c2C)-c2[nH]ncc2CC3)CC1 | ? | -4.7 | 20954* | -3.9 | 1.9
CC1CN(CCCOc2ccc([N+](=O)[O-])cc2)CC(C)O1 (stereo not drawn) | -0.3 | 2.3 | 2022 | -1.0 | -11.3
CC(=O)Oc1cccc(-c2nc3ccccc3c(=O)o2)c1 | -0.4 | -2.6 | 3190 | -3.3 | 5.0
O=c1[nH][nH]c2c1[C@H](CCc1cccc(Cl)c1)O[C@H](C1CCCC1)C2 | 0.1 | -0.5 | 6078 | -3.9 | ·
C[C@@H]1CN([C@@H](C)CO)C(=O)CCCn2nncc2CO[C@H]1CN(C)Cc1cccc2c1OCCCO2 | 0.1 | -3.4 | 3460 | -2.6 | ·
O=S1(=O)[C@H]2C[C@@H]3CC[C@]2(CN1Cc1cccc(F)c1)O3 | -1.4 | -7.5 | 4540 | -3.4 | 0.4
COc1ccc(CC(=O)NCc2ccccc2)cc1OC | -0.6 | ? | 4181 | -2.1 | 11.8
